From PubChem BioAssay (NCATS)
The source made the active and inactive calls. The call rests on the fitted dose curve.

Assay: Cell Proliferation Assay Versus the ED40515 IL2 Independent ATL cell lines (AID 1053194)
Details: ED40515 IL2-independent ATL cells
Excerpt: Adult T-cell leukemia (ATL) develops in individuals infected with human T-cell lymphotropic virus-1 (HTLV-1). Clinically, ATL is subclassified into four subtypes: smoldering, chronic, lymphomatous, and acute. Two autocrine loops (IL-2/IL-2Ralpha and IL-15/IL-15Ralpha) and one paracrine stimulation loop that involves IL-9 expression by ATL cells and IL-9Ralpha expression on monocytes are required to maintain viability and proliferation in the smoldering and chronic forms of the disease. These assays examined the differential response profiles for the MIPE library of approved and investigational drugs versus an IL2 dependent and independent matched ATL cell line, with the current submission examining the differential response profiles for drugs on an IL2 independent matched ATL cell line
Plate log growing ED40515 -IL2 cells: 1000cells/ well in 5uL phenol red free RPMI +5% FBS +1x p/s, Glutamine using 1536 well white griener tissue culture plates and multidrop cassette acoustic dispensing Columns 1 and 3 DMSO Columns 2 and 4, 9.2 uM Bortezomib Incubate 48 hours for celltiter glo 37C with 5%CO2 and 95% humidity with low evaporation lids Dispense 3 uL per well of cell titer glo with multidrop Incubate for 15 minutes at RT Read on VL/2 using Luminesence Wheel (Filter A)

Structure (SMILES)	Potency
CCOc1ccn(-c2ccc(F)cc2)c(=O)c1C(=O)Nc1ccc(Oc2ccnc(N)c2Cl)c(F)c1	23.5 µM (active)
CN(C)C(=O)c1ccc(S(=O)(=O)c2ccc(NC(=O)[C@@](C)(O)C(F)(F)F)c(Cl)c2)cc1	9.35 µM (active)
Cc1cccc(-c2nn(C(=S)Nc3ccccc3)cc2-c2ccnc3ccccc23)n1	26.4 µM (active)
CCOc1cc(C(=O)Nc2ccc(Cl)c(-c3nc4ccccc4[nH]3)c2)cc(OCC)c1OCC	18.7 µM (active)
CCn1c(-c2nonc2N)nc2c(C#CC(C)(C)O)ncc(OC[C@H]3CCCNC3)c21	33.2 µM (active)
O=C1CCCC2=C1C(c1[nH]ncc1Cl)N=C(Nc1nc3ccccc3o1)N2 (stereo not given)	16.6 µM (active)
COc1ccc2c3n(c(=NC(=O)c4cccnc4)nc2c1OC)CCN3	23.5 µM (active)
N#CC[C@H](C1CCCC1)n1cc(-c2ncnc3[nH]ccc23)cn1	20.9 µM (active)
O=c1ncn2nc(Sc3ccc(F)cc3F)ccc2c1-c1c(Cl)cccc1Cl	26.4 µM (active)
Cc1oncc1C(=O)Nc1ccc(C(F)(F)F)cc1	14.8 µM (active)
Clc1ccc(Nc2nnc(Cc3ccncc3)c3ccccc23)cc1	33.2 µM (active)
COc1nc(-c2ccc3c(c2)OCO3)n(-c2ccc(NC(=O)CSc3ccccc3)cc2)n1	23.5 µM (active)
CC(C)(C)OC(=O)CN(Cc1ccc(Cl)cc1)Cc1ccc([N+](=O)[O-])s1	29.6 µM (active)
COCCNCCCn1c(C(=O)CF)c(-c2ccc(C)cc2)c2c(N)ncnc21	9.35 µM (active)
COc1cc(Oc2ccnc3cc(OC)c(OC)cc23)ccc1NC(=O)NC(C)c1nccs1 (stereo not given)	9.35 µM (active)
CCC(C)n1ncn(-c2ccc(N3CCN(c4ccc(OC[C@H]5CO[C@](Cn6cncn6)(c6ccc(Cl)cc6Cl)O5)cc4)CC3)cc2)c1=O (stereo not given in full)	10.5 µM (active)
C[C@]1(c2nc3c(C(N)=O)cccc3[nH]2)CCCN1	16.6 µM (active)
Cc1csc(NC(=O)c2sc3nc4c(c(C(F)(F)F)c3c2N)CCC4)n1	26.4 µM (active)
CC1(C)Cc2c(-c3ccccc3)c(-c3ccc(Cl)cc3)c(CC(=O)O)n2C1	11.8 µM (active)
CCN(CC)CCCC(C)Nc1nc(C)cc(Nc2ccc3nc(C)cc(N)c3c2)n1 (stereo not given)	26.4 µM (active)

Structure (SMILES)	Potency
O=C(NOC[C@H](O)CO)c1ccc(F)c(F)c1Nc1ccc(I)cc1F	33.2 µM (active)
Cc1cc(Nc2nc(N[C@@H](C)c3ncc(F)cn3)ncc2Cl)n[nH]1	14.8 µM (active)
O=C(c1cc(Cc2n[nH]c(=O)c3ccccc23)ccc1F)N1CCN(C(=O)C2CC2)CC1	16.6 µM (active)
CCCc1nc2c(C)cc(-c3nc4ccccc4n3C)cc2n1Cc1ccc(-c2ccccc2C(=O)O)cc1	37.2 µM (active)
CC(C)OC(=O)C1=CN(C(=O)c2ccc(F)c(F)c2)CC(C)(C)c2c1[nH]c1ccccc21	11.8 µM (active)
C[C@@H]1C[C@H]2[C@@H]3CCC4=CC(=O)C=C[C@]4(C)C3(F)[C@@H](O)C[C@]2(C)[C@@]1(O)C(=O)CO (stereo not given in full)	20.9 µM (active)
COc1cc(F)c(F)c(Nc2ccc(I)cc2F)c1NS(=O)(=O)C1(C[C@H](O)CO)CC1	26.4 µM (active)
CCc1ccc(CCOc2ccc(CC3SC(=O)NC3=O)cc2)nc1 (stereo not given)	23.5 µM (active)
CC(C)c1onc(-c2c(Cl)cccc2Cl)c1COc1ccc(/C=C/c2cccc(C(=O)O)c2)c(Cl)c1	33.2 µM (active)
Cc1cc([C@@H](C)Nc2ccccc2C(=O)O)c2nc(N3CCOCC3)cc(=O)n2c1	20.9 µM (active)
Nc1nccc(-c2ccc3noc(-c4ccc(Cl)cc4)c3c2)n1	18.7 µM (active)
Cn1c(=O)c(F)c(Nc2ccc(I)cc2F)c2c(=O)n(C[C@@H](O)CO)cnc21	26.4 µM (active)
COc1ccccc1[C@H](c1cccc2ccccc12)[C@@](C)(C#N)C(=O)N1CCC(c2cccc(C(F)(F)F)c2)CC1	7.43 µM (active)
NC(=O)c1ccc(-c2nc(-c3ccc4c(c3)OCCO4)c(-c3ccccn3)[nH]2)cc1	20.9 µM (active)
C[C@@H]1CN(Cc2ccc(F)cc2)[C@@H](C)CN1C(=O)c1cc2c(C(=O)C(=O)N(C)C)cn(C)c2cc1Cl	37.2 µM (active)
CCCS(=O)(=O)Nc1ccc(F)c(C(=O)c2c[nH]c3ncc(Cl)cc23)c1F	13.2 µM (active)
CNC(=O)c1ccc(N2C(=S)N(c3ccc(C#N)c(C(F)(F)F)c3)C(=O)C2(C)C)cc1F	23.5 µM (active)
COc1ccc(C2=N[C@H](c3ccc(Cl)cc3)[C@H](c3ccc(Cl)cc3)N2C(=O)N2CCNC(=O)C2)c(OC(C)C)c1	33.2 µM (active)
O=S(=O)(N=Cc1c(O)ccc2ccccc12)c1cccs1	26.4 µM (active)
CNC(=O)c1ccc(C)c(-n2c(C)cc(OCc3ccc(F)cc3F)c(Br)c2=O)c1	26.4 µM (active)
